Results reported in the supplement of paper PMC13380429.

These molecules were tested on Vero E6 infected with SARS-CoV-2 (assay: morphology score (similarity to uninfected cells); higher = more like uninfected cells). Settings: 24 h.

SMILES | morphology score
CCn1nc(C(=O)O)c(=O)c2cc3c(cc21)OCO3 [cinoxacin] (10 µM) | -0.0392
C1COC(NC(C2CC2)C2CC2)=N1 [rilmenidine] (10 µM) | -0.0313
CCC(=O)O[C@]1(C(=O)CCl)[C@@H](C)C[C@H]2[C@@H]3CCC4=CC(=O)C=C[C@]4(C)[C@@]3(F)[C@@H](O)C[C@@]21C [clobetasol-propionate] (10 µM) | 0.00072
O=C1C(O)=C([C@H]2CC[C@H](c3ccc(Cl)cc3)CC2)C(=O)c2ccccc21 [atovaquone] (0.833333 µM) | 0.028
Nc1ccn([C@@H]2O[C@@](CO)(CCl)[C@@H](O)[C@H]2F)c(=O)n1 (10 µM) | -0.0112
Nc1cccc(-c2cc3c(Oc4cccc(O)c4)ncnc3[nH]2)c1 (0.833333 µM) | 0.0833
N=C(N)NS(=O)(=O)c1ccc(N)cc1 [sulfaguanidine] (10 µM) | 0.00117
CCCCCC(C)N (stereo not given) [tuaminoheptane] (10 µM) | -0.092
CC(C)[C@H]1C(=O)N[C@@H](CCCNC(=N)N)C(=O)NCC(=O)N[C@@H](CC(=O)O)C(=O)N[C@H](Cc2ccccc2)C(=O)N1C [cilengitide] (10 µM) | -0.377
CC(=O)NS(=O)(=O)c1ccc(N)cc1 [sulfacetamide] (10 µM) | 0.147
C[C@H](Cc1cc2c(c(C(N)=O)c1)N(CCCO)CC2)NCCOc1ccccc1OCC(F)(F)F [silodosin] (10 µM) | -0.144
NC(=O)CC[C@H](N)C(=O)O [L-glutamine] (10 µM) | 0.278
OCCOc1ccc(/C(=C(/CCCl)c2ccccc2)c2ccccc2)cc1 [ospemifene] (10 µM) | 0.19
CC(C)(C)C1CCc2c(sc(NC(=O)c3ccco3)c2C(=O)O)C1 (stereo not given) (0.833333 µM) | 0.0992
C=C1/C(=C\C=C2/CCC[C@]3(C)[C@@H]([C@H](C)/C=C/[C@H](C)C(C)(C)O)CC[C@@H]23)C[C@@H](O)C[C@@H]1O [ercalcitriol] (10 µM) | 0.0324
CC(=O)OC[C@H]1O[C@@H](n2ccc(=O)[nH]c2=O)[C@H](OC(C)=O)[C@@H]1OC(C)=O [uridine-triacetate] (10 µM) | -0.0249
Cc1cc2c(N3CCCC3)nc(N3CCCC3)nc2n1C (10 µM) | 0.452
CN(Cc1ccccc1)C(=O)[C@H](Cc1ccc2ccccc2c1)NC(=O)[C@@H]1C[C@@H](O)CN1C(=O)c1cn(C)c2ccccc12 (10 µM) | 0.179
CC(=O)CC(=O)O [lithium-acetoacetate] (10 µM) | 0.0997
CCCCCCCC/C=C/CCCCCCCC(=O)OC[C@H]1O[C@@H](n2ccc(N)nc2=O)C(F)(F)[C@@H]1O [gemcitabine-elaidate] (0.833333 µM) | 0.0895
CCn1nc(C2CCN(C(=O)CCO)CC2)nc1-c1cnc(N)c(-c2nnc(C(C)(C)C)o2)n1 (0.833333 µM) | 0.199
CCCC[C@H](NC(C)=O)C(=O)N[C@H]1CC(=O)NCCCC[C@@H](C(=O)O)NC(=O)[C@H](Cc2c[nH]c3ccccc23)NC(=O)[C@H](CCCNC(=N)N)NC(=O)[C@@H](Cc2ccccc2)NC(=O)[C@H](Cc2c[nH]cn2)NC1=O [bremelanotide] (10 µM) | 0.067
Cc1nnc(C(C)C)n1C1C[C@H]2CC[C@@H](C1)N2CC[C@H](NC(=O)C1CCC(F)(F)CC1)c1ccccc1 (stereo in doubt) [maraviroc] (10 µM) | 0.145
C[C@H]1N=C(N(C)C)N=C(N)N1 [imeglimin] (10 µM) | 0.0246
CNCCCN1c2ccccc2CCc2ccccc21 [desipramine] (10 µM) | 0.212
COc1ccc2c(c1)C=C1Cn3c-2c(C2CCCCC2)c2ccc(cc23)C(=O)NS(=O)(=O)N(C)CCOCCN(C)C1=O (10 µM) | 0.153
CCN1CCN(Cc2ccc(Nc3ncc(F)c(-c4cc(F)c5nc(C)n(C(C)C)c5c4)n3)nc2)CC1 [abemaciclib] (10 µM) | 0.0416
COc1ccc(-n2[nH]c3c4c(ncc3c2=O)CCCCC4)cc1 (10 µM) | 0.194
Cc1cccn2c(=O)c(/C=C(\C#N)c3nc4ccccc4s3)c(Oc3ccc(F)cc3)nc12 (10 µM) | 0.0128
CCOC(=O)CCC(=O)O[C@H]1[C@H](O[C@@H]2[C@@H](C)[C@H](O[C@H]3C[C@@](C)(OC)[C@@H](O)[C@H](C)O3)[C@@H](C)C(=O)O[C@H](CC)[C@@](C)(O)[C@H](O)[C@@H](C)C(=O)[C@H](C)C[C@@]2(C)O)O[C@H](C)C[C@@H]1N(C)C [erythromycin-ethylsuccinate] (10 µM) | -0.215
